Laboratory results from PubChem BioAssay AID1159580 (chemical genetic matrix, 2015).
“And” between values parts separate entries of the source, which are not always exact repeats. Equal entries are not always repeated. The campaign covered roughly 5,500 compounds. About 2,000 (36%) were called active. Roughly 18% stayed inconclusive and do not appear here. No stated cut-off is given here; in the data, active means normalized growth mostly below about 0.91 (no sharp cut-off); inconclusive means no clear call, values can overlap the other calls; inactive means mostly above about 0.92. The list shows a part of the results.

Assay: chemical genetic growth profiling, strain panel (AID 1159580);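 further: tested at 20 µM; growth read once vehicle control cultures reached saturation at 30 °C; 1 = growth at the plate median or of vehicle wells; lower values mean less growth of the strain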
Details: S. cerevisiae deletion strains, growth OD

Measured: normalized growth

COC(=O)c1c(C)c2c(c(C)c1O)OC(=O)c1c(C)c(Cl)c(O)c(Cl)c1O2
active: locus YDR162C, strain NBP2, hits give low values 0.734 | locus YDR392W, strain spt3, hits give low values 0.617 | locus YGR229C, strain SMI1, hits give low values 0.462 | locus YHR142W, strain chs7, hits give low values 0.849
inactive: locus YAL021C, strain ccr4, hits give low values 0.943 | locus YAL026C, strain drs2, hits give low values 0.951 | locus YAL030W, strain snc1, hits give low values 0.969 | locus YBL061C, strain skt5, hits give low values 0.968 | locus YBR009C, strain hhf1, hits give low values 0.935 | locus YBR021W, strain FUR4, hits give low values 0.962 | locus YBR023C, strain chs3, hits give low values 0.959 | locus YBR171W, strain sec66, hits give low values 0.975 | locus YBR229C, strain ROT2, hits give low values 0.985 | locus YBR231C, strain swc5, hits give low values 0.976 | locus YBR279W, strain paf1, hits give low values 0.944 | locus YCL011C, strain gbp2, hits give low values 0.96 | locus YCL016C, strain dcc1, hits give low values 0.967 | locus YCL029C, strain bik1, hits give low values 1.03 | locus YCL069W, strain vba3, hits give low values 0.944 | locus YCR088W, strain abp1, hits give low values 0.96 | locus YDL005C, strain med2, hits give low values 0.947 | locus YDL035C, strain GPR1, hits give low values 0.894 | locus YDL040C, strain nat1, hits give low values 0.943 | locus YDL074C, strain BRE1, hits give low values 0.926 | locus YDL101C, strain DUN1, hits give low values 0.98 | locus YDL134C, strain PPH21, hits give low values 0.941 | locus YDL185W, strain tfp1, hits give low values 0.995 | locus YDL192W, strain arf1, hits give low values 0.922 | locus YDR001C, strain nth1, hits give low values 0.969 | locus YDR069C, strain doa4, hits give low values 0.967 | locus YDR101C, strain arx1, hits give low values 1 | locus YDR137W, strain rgp1, hits give low values 0.87 | locus YDR159W, strain sac3, hits give low values 0.902 | locus YDR195W, strain ref2 1.03 | locus YDR297W, strain sur2, hits give low values 0.944 | locus YDR318W, strain mcm21, hits give low values 0.975 | locus YDR334W, strain swr1, hits give low values 0.939 | locus YDR335W, strain msn5, hits give low values 0.939 | locus YDR388W, hits give low values 0.984 | locus YDR502C, strain sam2, hits give low values 0.96 | locus YEL003W, strain gim4, hits give low values 0.969 | locus YEL037C, strain rad23, hits give low values 0.957 | locus YEL061C, strain CIN8 (second series), hits give low values 0.961 | locus YEL061C, strain CIN8, hits give low values 0.986 | locus YER015W, strain faa2, hits give low values 0.977 | locus YER016W, strain bim1, hits give low values 0.96 | locus YER110C, hits give low values 1.03 | locus YER111C, strain swi4, hits give low values 0.979 | locus YER155C, strain BEM2 (second series), hits give low values 0.97 | locus YER155C, strain BEM2, hits give low values 1.01 | locus YER167W, strain BCK2, hits give low values 0.937 | locus YFR010W, strain ubp6, hits give low values 0.952 | locus YGL078C, strain dbp3, hits give low values 0.991 | locus YGL086W, strain mad1, hits give low values 0.962 | locus YGL167C, strain pmr1, hits give low values 0.95 | locus YGL173C, strain kem1, hits give low values 0.966 | locus YGL227W, strain vid30, hits give low values 0.969 | locus YGL240W, strain doc1, hits give low values 0.93 | locus YGL248W, strain PDE1, hits give low values 0.983 | locus YGL253W, strain hxk2, hits give low values 0.952 | locus YGR135W, strain pre9, hits give low values 0.964 | locus YGR252W, strain gcn5, hits give low values 0.927 | locus YHR013C, strain ard1, hits give low values 0.946 | locus YHR027C, strain rpn1, hits give low values 0.957 | locus YHR030C, strain SLT2, hits give low values 0.992 and 0.949 | locus YHR079C, strain IRE1 (second series), hits give low values 1.03 | locus YHR079C, strain IRE1, hits give low values 0.94 | locus YHR094C, strain hxt1, hits give low values 1.03 | locus YHR129C, strain ARP1, hits give low values 0.973 | locus YHR200W, strain rpn10, hits give low values 0.993 | locus YIL066C, strain RNR3, hits give low values 0.892 | locus YIL073C, strain SPO22, hits give low values 0.976 | locus YIL125W, strain kgd1, hits give low values 1.01 | locus YIR030C, strain dcg1, hits give low values 1.02 | locus YJL092W, strain hpr5, hits give low values 0.979 | locus YJL095W, strain BCK1 (second series), hits give low values 0.955 | locus YJL095W, strain BCK1, hits give low values 0.84 and 0.969 | locus YJL115W, strain asf1, hits give low values 0.956 | locus YJL129C, strain trk1, hits give low values 0.9 | locus YJL134W, strain LCB3, hits give low values 1 | locus YJL154C, strain vps35, hits give low values 0.967 | locus YJL164C, strain tpk1, hits give low values 0.926 | locus YJL166W, strain qcr8, hits give low values 0.94 | locus YJL168C, strain set2, hits give low values 0.997 | locus YJL187C, strain SWE1 (second series), hits give low values 0.966
